# Data published in publication PMC9574860, “Chemical Toolkit for PARK7: Potent, Selective, and High-Throughput” (Journal of Medicinal Chemistry, 2022).
# The campaign covered roughly 7,900 compounds. About 400 (5.1%) showed an effect of 50% or more. For the sample, strong results were picked, then their nearest neighbours and some compounds at random.
# Target: Parkinson's disease protein 7 (PARK7/DJ1) (human, UniProt Q99497)
# Assay: primary screen, percent inhibition; read as competition with a fluorescent probe by fluorescence polarization; higher = more effect of the substance
# Conditions: 100 µM
# Outline: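 Fluorescence-polarization probe displacement (JYQ-107, 20 nM final, 2 h) after 2 h preincubation of PARK7 (0.2 μM final) with each fragment at 100 μM final. Read-out ex/em 480/520 nm; remaining activity derived from FP signal loss relative to reference controls.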
# Parkinson's disease protein 7 (PARK7/DJ1), sequence (Q99497 whole entry, looked up): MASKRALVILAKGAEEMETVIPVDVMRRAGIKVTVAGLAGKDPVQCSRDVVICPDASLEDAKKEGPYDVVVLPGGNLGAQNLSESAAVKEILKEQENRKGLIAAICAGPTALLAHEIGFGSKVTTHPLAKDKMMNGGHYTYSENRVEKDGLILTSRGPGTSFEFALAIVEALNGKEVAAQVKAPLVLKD
row,Compound,Inhibition %
1,CCN(CC)C(=O)Oc1ccc(N2CCCC2)cc1,-3.98%
2,CC(c1ccsc1)N1CCN(c2ccc(C#N)nc2)CC1 (centres unmarked),7.22%
3,Cn1c(SC2CCOC2=O)nc2ccccc21 (centres unmarked),12%
4,O=C(Nc1cccc(S(=O)(=O)F)c1)c1sccc1OC(F)F,93.1%
5,O=S(=O)(F)CC1CCOCC1,10.5%
6,Cc1cc(C)nc(S(=O)(=O)F)n1,55.9%
7,C=CC(=O)N1CCC12CCOC2 (centres unmarked),7.06%
8,CCCc1nnc(NS(=O)(=O)c2ccc(S(=O)(=O)F)cc2)o1,49.9%
9,C#Cc1ccc(S(=O)(=O)F)cc1,14.4%
10,C=CC(=O)NCC1CCN(c2ccncc2)CC1,15.3%
11,Cl.O=S(=O)(F)CCNc1ccc(F)cc1,36.8%
12,O=C(CCl)NCc1ccc(N2CCOCC2)nc1,15.2%
13,N#Cc1ncccc1S(N)(=O)=O,6.94%
14,CC1(C(=O)Nc2cccc(S(=O)(=O)F)c2)CCOCC1,83.4%
15,C=CC(=O)NC1CCCc2c1cnn2CC (centres unmarked),8.99%
16,CCN(Cc1ccc(Br)s1)C(=O)CCl,12.9%
17,O=C(CCl)c1ccc(O)c(O)c1,75.1%
18,N#CN(CCn1cncn1)c1ccccc1,6.47%
19,COc1ccc(Cl)cc1C(=O)NNC(=O)CCl,29.8%
20,CC1(C)OB(c2cccc(-n3ccnn3)c2)OC1(C)C,6.79%
21,N#Cc1ccc(C(=O)CCl)cc1,18.8%

row,Compound,Inhibition %
1,CC(=O)N1c2ccc(C(=O)CCl)cc2CC1C (centres unmarked),5.96%
2,CN(c1ccn(C)n1)S(=O)(=O)c1ccccc1S(=O)(=O)F,97.9%
3,CNC(=O)CNS(=O)(=O)C=Cc1ccccc1,6.07%
4,O=C1OCCC1N1CCN(c2nccs2)CC1 (centres unmarked),2.57%
5,Cn1cc(C(=O)O)c(CCCCl)n1,6.81%
6,O=C(CCl)Nc1nncs1,4.4%
7,COc1cccc(CNC(=O)n2ccnc2)c1,95.1%
8,Cn1c(=O)oc2cc(C(=O)CCl)ccc21,0.517%
9,COc1ccc(S(=O)(=O)N(C)C)cc1NC(=O)CCl,20.4%
10,COC1CS(=O)(=O)CC1Cl (centres unmarked),8.34%
11,O=C(CCl)NC(=O)Nc1ccc2c(c1)OCCCO2,7.15%
12,N#CC(=Cc1ccc(-c2nc3ccccc3s2)o1)C(=O)O,3.06%
13,CN(CC(=O)Nc1c(Cl)cccc1Cl)C(=O)CCl,7.36%
14,CN1CCC(n2cc(-c3ccc(S(=O)(=O)F)cc3)nn2)C1=O (centres unmarked),9.08%
15,CN(Cc1cc(C#N)ccc1F)C(=O)CCl,50.3%
16,Cn1ncc(C(F)(F)F)c1B1OC(C)(C)C(C)(C)O1,8.08%
17,Cl.O=C(CCl)Nc1cccnn1,26.1%
18,CC1(C)OB(c2cccc(OCCCN3CCCC3)c2)OC1(C)C,1.19%
19,COc1cc(C=C(C#N)C(N)=O)cc(Cl)c1OC(C)C,7.72%
20,O=S(=O)(F)c1ccccc1Br,44.3%
21,Cc1ccc(Sc2ccc(NC(=O)CCl)cc2)c(C)c1,25.5%

row,Compound,Inhibition %
1,C=CC(=O)N1CCCN(c2ccccn2)CC1,12.3%
2,CC(=O)c1ccc(F)c(B2OC(C)(C)C(C)(C)O2)c1,5.97%
3,CCC1CN(C(=O)CCl)CCO1 (centres unmarked),33.6%
4,C=CC(=O)NCCc1cncnc1,10.1%
5,CS(=O)(=O)Nc1ccc(B(O)O)cc1,9.91%
6,Cc1ccc([N+](=O)[O-])cc1NC(=O)CCl,18.4%
7,CSc1cc(C(=O)CCl)ccc1NC(C)=O,5.59%
8,Cc1ccc(N)cc1S(=O)(=O)F,95.9%
9,CS(=O)(=O)n1cc(N)cn1,10.7%
10,CC1CC(N2CCC(O)CC2)C(=O)O1 (centres unmarked),5.67%
11,COc1ccc(C=C(C#N)C(N)=O)c(Cl)c1OC,3.63%
12,CC(CC#N)Sc1ccccc1NC(=O)CCl (centres unmarked),10.5%
13,O=C(CCl)N1CCN(c2ccccc2[N+](=O)[O-])CC1,80.7%
14,C=CC(=O)NCc1cc(C)on1,8.31%
15,N#Cc1ccc(NC(=O)CCCl)cc1,9.81%
16,COc1nscc1B1OC(C)(C)C(C)(C)O1,20.8%
17,NS(=O)(=O)c1ccc(NC(=O)CCl)cc1,69.2%
18,COC(=O)c1cc(B2OC(C)(C)C(C)(C)O2)c(C)cn1,4.59%
19,Cc1cccc(OCCNC(=O)n2ccnc2)c1,92.6%
20,COc1cc(C)c(C)cc1S(=O)(=O)n1cnc(C)c1,6.69%
21,O=C(CCl)Nc1ccc(OC(F)F)cc1,82.8%

row,Compound,Inhibition %
1,CCCc1cc(NC(=O)CCl)n(-c2ccccc2)n1,31.6%
2,CCOc1cc(C)c(C(C)C)cc1S(=O)(=O)n1ccnc1,6.3%
3,C=CC(=O)Nc1cccc2c1CN(CC(C)C)C2,8.44%
4,COc1ccc(CCNC(=O)n2ccnc2)cc1OC,10.3%
5,CN(C(=O)CCl)C(c1ccccc1)c1ccccc1,6.29%
6,COc1ccc(NS(=O)(=O)c2ccc(S(=O)(=O)F)cc2)cn1,100%
7,Cc1cccc(N2CCN(C(=O)n3ccnc3)CC2)c1C,6.87%
8,C=CC(=O)N1CCCC(c2n[nH]c(=O)o2)C1 (centres unmarked),1.49%
9,CC1CC(Sc2nncn2-c2ccccc2F)C(=O)O1 (centres unmarked),0.0122%
10,COc1ccc(B2OC(C)(C)C(C)(C)O2)c(C#N)c1,7.16%
11,N#CC1CC2(CC(=O)N2)C1 (centres unmarked),5.93%
12,Cc1ccccc1CCNC(=O)Cn1cnc(C#N)n1,4.99%
13,C=CC(=O)NC1(c2ccc(C(F)(F)F)cc2)CC1,6.09%
14,O=C(CCl)c1ccc(Cl)cc1,75.6%
15,CNC(=O)Nc1ccc(S(=O)(=O)F)cc1,22.2%
16,COc1cc2c(cc1NC(=O)CCl)oc1ccccc12,4.67%
17,O=C(O)c1cc(S(=O)(=O)F)ccc1Cl,7.95%
18,O=S(=O)(F)CCn1nnc2ccccc21,8.8%
19,Cc1ccc2oc(C#N)nc2c1,9.34%
20,O=C(CCl)Nc1ccc(SC(F)F)cc1,100%
